The source of these data is PubChem BioAssay (EPA / NIEHS).

Active and inactive are the calls of the source. The calls were made as follows: active = hit-call score of the fitted dose curve at least 0.9, where 1 is the maximum; inactive = score below 0.9.

Read-out in assay [1]: Tumor necrosis factor receptor superfamily member 6 (Homo sapiens) (UniProt P25445)
Briefly: LTEA_HepaRG_FAS: Life Technologies and Expression Analysis (LTEA) Assay for Fas cell surface death receptor (FAS) using HepaRG (AID 2283447). The settings on record: mRNA level, 48 h; actives raise or lower the signal. In short, it runs like this:
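Differentiated HepaRG cells in serum-free induction medium were exposed 48 h to 8 half-log concentrations up to 100 uM in 0.5% DMSO, in duplicate. FAS mRNA was measured by qRT-PCR normalised to ACTB, GAPDH and POLR2A; bidirectional fit versus DMSO.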

Read-out in assay [2]: Fatty acid synthase (Homo sapiens) (UniProt P49327)
Description: LTEA_HepaRG_FASN: Life Technologies and Expression Analysis (LTEA) Assay for Fatty Acid Synthase (FASN) using HepaRG (AID 2283448).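 As to AC50: differentiated human HepaRG liver cells in serum-free induction medium.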 The settings on record: mRNA level, 48 h; actives raise or lower the signal. Put shortly: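 Differentiated HepaRG cells in serum-free induction medium exposed 48 h in duplicate to eight half-log concentrations, top 100 uM, 0.5% DMSO. FASN mRNA by qRT-PCR normalised to ACTB, GAPDH, POLR2A; bidirectional fit versus DMSO.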

Assay [3] can be described thus: CEETOX_H295R_CORTIC: CeeTox H295R High-throughput Steroidogenesis Assay for Corticosterone (CORTIC) (AID 2283437).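 Also: corticosterone secreted into medium quantified by mass spectrometry.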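 As to AC50: human H295R adrenal cells prestimulated with forskolin before chemical exposure.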 The settings on record: actives raise or lower the signal. In short, it runs like this:
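H295R adrenal cells prestimulated 48 hours with 10 uM forskolin, then exposed 48 hours to chemical in 0.1% DMSO. Corticosterone in medium measured by HPLC-MS/MS after MTBE extraction; MTT viability in the same wells; bidirectional fit versus DMSO.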

A short description of assay [4]: CEETOX_H295R_CORTISOL: CeeTox H295R High-throughput Steroidogenesis Assay for Cortisol (AID 2283438).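 Also: cortisol secreted into medium quantified by LC-MS/MS.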 The conditions noted are these: actives raise or lower the signal. Put shortly:
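Forskolin-primed H295R cells (10 uM, 48 h) treated 48 h with test chemical in 0.1% DMSO. Cortisol in medium quantified by MTBE extraction and HPLC-MS/MS; bidirectional fit vs DMSO, MTT viability in same wells.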

The nature of assay [5]: CEETOX_H295R_DOC: CeeTox H295R High-throughput Steroidogenesis Assay for DOC (AID 2283439). The conditions noted are these: actives raise or lower the signal. In short, it runs like this:
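H295R cells prestimulated 48 h with 10 uM forskolin, then exposed 48 h to test chemical (0.1% DMSO final). Medium 11-deoxycorticosterone measured by HPLC-MS/MS after MTBE extraction; bidirectional fit vs DMSO, viability checked by MTT in same wells.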

A short description of assay [6]: CEETOX_H295R_ESTRADIOL: CeeTox H295R High-throughput Steroidogenesis Assay for Estradiol (AID 2283440).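 Also: estradiol secreted into medium quantified by LC-MS/MS after dansyl derivatisation.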 The settings on record: actives raise or lower the signal. Put shortly:
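Readout is estradiol in conditioned medium, quantified by reverse-phase HPLC-MS/MS against a 7-point standard curve. Cells: H295R, forskolin-stimulated, then dosed 48 h in 0.1% DMSO; activity fitted in both directions relative to DMSO.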

Assay [7] in a line: CEETOX_H295R_ESTRONE: CeeTox H295R High-throughput Steroidogenesis Assay for Estrone (AID 2283441).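 Also: estrone secreted into medium measured by LC-MS/MS after dansyl derivatization.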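 As to AC50: human adrenal H295R cells prestimulated with forskolin for two days.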 The settings on record: actives raise or lower the signal. Put shortly:
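H295R cells prestimulated 48 h with 10 uM forskolin, then exposed 48 h to chemicals in 0.1% DMSO final; estrone in medium extracted with MTBE, dansyl-derivatized, quantified by HPLC-MS/MS; bidirectional fitting versus DMSO, viability by MTT.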

A short description of assay [8]: CEETOX_H295R_PROG: CeeTox H295R High-throughput Steroidogenesis Assay for Progesterone (PROG) (AID 2283442).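 As to AC50: human H295R adrenal cells primed with 10 µM forskolin before dosing.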 The settings on record: actives raise or lower the signal. Put shortly:
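Measured analyte is progesterone secreted by H295R cells at 48 h of chemical treatment, following 10 uM forskolin priming. Quantitation used HPLC-MS/MS against a 7-point standard curve; cytotoxicity was checked by MTT absorbance.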

Read-out in assay [9]: Cyclin D2 (CCND2), CCND2 (gene 894)
Briefly: LTEA_HepaRG_CCND2: Life Technologies and Expression Analysis (LTEA) Assay for Cyclin D2 (CCND2) using HepaRG (AID 2283449).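 Also: CCND2 transcript measured by TaqMan qRT-PCR and normalised to three housekeeping genes.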 The settings on record: mRNA level, 48 h; actives raise or lower the signal. Put shortly: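 Chemicals in 0.5% DMSO, eight half-log concentrations from 100 uM top, were applied in duplicate for 48 h to human HepaRG cells in serum-free induction medium. CCND2 mRNA by TaqMan qRT-PCR, normalised to ACTB/GAPDH/POLR2A; bidirectional fit versus DMSO.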

Assay [10] can be described thus: CEETOX_H295R_ANDR: CeeTox H295R High-throughput Steroidogenesis Assay for Androstenedione (ANDR) (AID 2283436). The conditions noted are these: actives raise or lower the signal. In short, it runs like this: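 H295R cells, following OECD 456 with minor changes, exposed to chemicals for 48 h. Androstenedione in the medium was quantified by HPLC-MS/MS after MTBE extraction. Fitting was bidirectional versus DMSO; chemicals were diluted until MTT viability was ≥70%.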

In general, AC50 refers to the concentration giving half of the maximal activity seen.

Chain of Fatty acid synthase (Homo sapiens) (P49327 whole entry, looked up): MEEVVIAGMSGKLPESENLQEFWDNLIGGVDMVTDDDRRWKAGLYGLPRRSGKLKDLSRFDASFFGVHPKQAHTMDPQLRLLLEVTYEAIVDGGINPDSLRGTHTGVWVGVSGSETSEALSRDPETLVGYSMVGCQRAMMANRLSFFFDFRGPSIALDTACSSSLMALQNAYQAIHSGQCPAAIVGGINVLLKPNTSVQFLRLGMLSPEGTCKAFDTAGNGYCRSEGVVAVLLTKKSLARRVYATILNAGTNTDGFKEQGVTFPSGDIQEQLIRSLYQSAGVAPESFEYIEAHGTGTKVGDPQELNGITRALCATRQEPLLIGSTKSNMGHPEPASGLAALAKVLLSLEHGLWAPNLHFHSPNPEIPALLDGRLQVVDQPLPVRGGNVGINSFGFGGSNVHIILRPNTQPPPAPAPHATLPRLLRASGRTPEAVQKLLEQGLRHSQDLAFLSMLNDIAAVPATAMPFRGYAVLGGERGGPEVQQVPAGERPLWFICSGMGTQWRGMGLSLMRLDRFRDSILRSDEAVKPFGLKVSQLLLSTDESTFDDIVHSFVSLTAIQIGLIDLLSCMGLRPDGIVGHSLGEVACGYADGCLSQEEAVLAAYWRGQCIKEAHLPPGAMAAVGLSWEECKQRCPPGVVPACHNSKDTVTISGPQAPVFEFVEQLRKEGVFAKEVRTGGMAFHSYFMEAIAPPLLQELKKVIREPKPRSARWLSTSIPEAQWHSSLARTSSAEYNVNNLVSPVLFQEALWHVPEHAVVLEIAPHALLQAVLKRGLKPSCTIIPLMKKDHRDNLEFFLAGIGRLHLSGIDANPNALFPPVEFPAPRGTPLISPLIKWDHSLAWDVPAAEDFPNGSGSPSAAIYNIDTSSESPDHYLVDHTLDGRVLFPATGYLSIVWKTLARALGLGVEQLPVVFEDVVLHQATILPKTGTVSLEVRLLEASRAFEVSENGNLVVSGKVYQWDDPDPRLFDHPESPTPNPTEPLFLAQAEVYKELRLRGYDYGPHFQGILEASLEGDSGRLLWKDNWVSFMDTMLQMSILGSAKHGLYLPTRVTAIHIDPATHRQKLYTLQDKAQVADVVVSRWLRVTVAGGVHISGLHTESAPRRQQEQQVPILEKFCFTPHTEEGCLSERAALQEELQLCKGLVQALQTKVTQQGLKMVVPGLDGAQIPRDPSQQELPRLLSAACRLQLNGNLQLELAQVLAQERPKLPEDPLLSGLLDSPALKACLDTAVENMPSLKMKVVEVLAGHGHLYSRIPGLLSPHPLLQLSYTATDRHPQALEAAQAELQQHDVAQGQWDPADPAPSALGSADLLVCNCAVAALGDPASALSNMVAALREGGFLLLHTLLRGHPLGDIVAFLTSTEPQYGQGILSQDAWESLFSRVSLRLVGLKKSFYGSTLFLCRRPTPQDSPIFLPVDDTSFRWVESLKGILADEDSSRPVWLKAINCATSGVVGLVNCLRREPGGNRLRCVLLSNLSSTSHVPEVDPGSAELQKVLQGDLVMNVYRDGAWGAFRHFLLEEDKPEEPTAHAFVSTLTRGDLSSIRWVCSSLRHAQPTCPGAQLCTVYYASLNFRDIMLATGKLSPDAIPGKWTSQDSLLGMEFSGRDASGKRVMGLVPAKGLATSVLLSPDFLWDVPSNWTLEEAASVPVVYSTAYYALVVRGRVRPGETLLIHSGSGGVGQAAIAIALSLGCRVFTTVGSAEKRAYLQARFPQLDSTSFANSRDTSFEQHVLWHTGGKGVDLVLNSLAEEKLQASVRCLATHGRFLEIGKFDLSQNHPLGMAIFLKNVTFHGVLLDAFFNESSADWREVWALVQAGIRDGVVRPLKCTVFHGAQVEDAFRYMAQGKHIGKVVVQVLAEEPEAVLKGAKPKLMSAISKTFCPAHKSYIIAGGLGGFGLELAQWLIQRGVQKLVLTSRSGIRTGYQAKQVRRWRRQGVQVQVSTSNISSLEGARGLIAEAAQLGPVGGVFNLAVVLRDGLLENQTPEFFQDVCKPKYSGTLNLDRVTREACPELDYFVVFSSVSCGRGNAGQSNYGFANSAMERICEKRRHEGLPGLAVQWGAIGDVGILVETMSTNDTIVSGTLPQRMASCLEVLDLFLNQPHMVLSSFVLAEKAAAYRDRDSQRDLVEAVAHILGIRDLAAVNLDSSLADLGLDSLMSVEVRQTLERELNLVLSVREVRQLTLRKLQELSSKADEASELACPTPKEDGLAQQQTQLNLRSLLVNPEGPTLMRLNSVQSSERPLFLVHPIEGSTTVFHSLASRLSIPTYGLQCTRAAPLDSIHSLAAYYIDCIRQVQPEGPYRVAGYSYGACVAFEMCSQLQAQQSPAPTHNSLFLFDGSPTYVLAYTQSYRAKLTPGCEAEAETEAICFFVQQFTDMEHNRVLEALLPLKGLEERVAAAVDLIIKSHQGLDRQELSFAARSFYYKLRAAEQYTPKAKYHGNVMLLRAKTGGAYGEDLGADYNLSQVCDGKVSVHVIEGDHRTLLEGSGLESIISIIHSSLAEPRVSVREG

For the molecule `Cc1ccc(C(C)C)cc1`, the outcome in [1] and in assay [2] was inactive.
As to `Cc1cc2c(cc1C(F)(F)F)N(C(=O)Nc1ccc(Oc3cccnc3C)nc1)CC2`, the outcome in assay [3], in assay [6], in assay [7], in assay [2] and in [9] was inactive. For the same molecule, the AC50 is 588 nM (active) in [4], 0.227 µM (active) in assay [5], 257 nM (active) in assay [8] and 78.5 µM (active) in assay [1].
Turning to `C[C@]12CC[C@@H]3c4ccc(O)cc4CC[C@H]3[C@@H]1CCC2=O`, the AC50 in assay [8] was 849 nM (active). Also, the result in [1], in assay [2] and in assay [9] was inactive.
Turning to `O=C(O)c1ccccc1-n1cc(C(=O)O)c(=O)c2cc(Nc3c(F)cc(F)cc3Cl)c(Cl)cc21`, the result in assay [1] and in assay [2] was inactive.
For `O=C(O)Cn1c(=O)n(Cc2ccc(Br)cc2F)c(=O)c2ccc(Cl)cc21`, the molecule was called inactive in assay [10], in assay [3], in assay [4], in assay [5], in assay [6] and in assay [7]. Also, the call in assay [1], in assay [2] and in assay [9] was inactive. The AC50 in [8] was 73300 nM (active).
In the case of `Cc1oc2c(NC(=O)c3c(Cl)cccc3Cl)cccc2c1C(C)(C)O`, the result in [3], in [4], in assay [8] and in assay [1] was inactive. Also, the AC50 is 2.53 µM (active) in [5] and 31.2 µM (active) in [2].
As for `Cc1c2ccccc2c(C)c2c1ccc1ccccc12`, the outcome in assay [10], in [3], in assay [4], in assay [5], in assay [6] and in assay [8] was inactive. In assay [9], the result was inactive. For the same molecule, the AC50 in assay [7] is 657 nM (active); in [1] it was 66.1 µM (active); in assay [2], 51 µM (active).
Regarding `Clc1cc(Cl)c2c(c1)N=C1CCCCCN1C2`, the call in assay [3], in assay [4], in [5], in [8], in assay [1] and in assay [2] was inactive. Besides, in [9], the molecule was called inactive.
As to `CCCC(=O)OCCC(C)C`, the result in [1] and in assay [2] was inactive.
With `CCN(Cc1cccnc1)C(=O)c1cccc(Cl)c1[C@]1(C)C(=O)N(Cc2ccc(OC)cc2OC)c2ccc(Cl)cc21`, the AC50 is 21.3 µM (active) in assay [1] and 5.5 µM (active) in assay [2].
For `CC(=O)N1CCN(c2ccc(OC[C@H]3CO[C@](Cn4ccnc4)(c4ccc(Cl)cc4Cl)O3)cc2)CC1`, the AC50 in assay [3] is 1.77 µM (active); in [4], 895 nM (active); in assay [5] it was 1 µM (active); in assay [7], 1470 nM (active); in assay [1], 89.3 µM (active); in assay [2] it was 26.1 µM (active). In addition, the molecule was classed as inactive in assay [6], in assay [8] and in assay [9].
With `NC(=O)c1nc(-c2cccc(-c3cc(F)ccc3OCC(F)(F)C(F)(F)F)c2)n[nH]1`, the molecule was classed as inactive in [10], in [3], in assay [4], in assay [5], in assay [6] and in assay [7]. The outcome in assay [8], in assay [1] and in [9] was inactive. Besides, the AC50 in assay [2] is 79 µM (active).
`O=C(O)Cc1cc(I)c(Oc2ccc(O)c(I)c2)c(I)c1`: the AC50 in [1] was 88.6 µM (active); in assay [2], 50 µM (active). The molecule was classed as inactive in [9].
Take `Clc1ccccc1C(c1ccccc1)(c1ccccc1)n1ccnc1`: the AC50 in assay [3] is 0.00195 µM (active); in [4] it was 50.2 nM (active); in [5], 0.0401 µM (active); in assay [6] it was 244 nM (active); in assay [7], 410 nM (active); in [8], 7.34 nM (active). For the same molecule, in [2], the AC50 was 23.1 µM (active). For the same molecule, the result in [1] and in assay [9] was inactive.
Regarding `Cc1ccc2oc(CN(Cc3ccccc3)C(=O)Nc3c(F)cc(F)cc3F)c(-c3ccc(Cl)cc3)c2c1`, the molecule was called inactive in assay [3], in [4], in assay [6], in [7], in [1] and in assay [2]. Moreover, the outcome in assay [9] was inactive. For the same molecule, the AC50 is 1.36 µM (active) in assay [5] and 505 nM (active) in assay [8].
Consider `CCCCCCCC[Si](OCC)(OCC)OCC`, for which the result in assay [3], in assay [4], in assay [5], in [8], in [1] and in [2] was inactive. For the same molecule, the molecule was classed as inactive in assay [9].
With `CC/C(=C(/CC)c1ccc(O)cc1)c1ccc(O)cc1`, the AC50 in assay [1] and in assay [2] was 50 µM (active) in each case.
Take `C[C@]12CC[C@@H]3c4ccc(O)cc4CC[C@H]3[C@@H]1CC[C@H]2O`: the AC50 in assay [3] is 2.13 µM (active); in assay [4], 2170 nM (active); in assay [5], 3.31 µM (active); in [8], 2000 nM (active). Moreover, the molecule was classed as inactive in [1], in assay [2] and in assay [9].
`Oc1ccc2ccccc2c1`: the AC50 in assay [10] was 76.7 µM (active). In addition, the result in [3], in [4], in [5], in assay [8], in assay [1] and in assay [2] was inactive. For the same molecule, the molecule was classed as inactive in [9].
